# Assay outcomes deposited in PubChem BioAssay by Pan Lab, Icahn School of Medicine at Mount Sinai.
# Many of the other results were omitted from the sample, so hits are more common in it than they were.
# ROC1-CUL1 inh: inhibitors of human ROC1-CUL1 ubiquitin ligase activity; P62877+Q13616; in vitro K48 di-Ub FRET, acceptor:donor ratio, 45 min; inhibition, % at 10 µM; actives 0.6% (n = 140,000); AID 1347404; in the data active = inhibition above about 25%
# Target sequence (P62877 whole entry, looked up): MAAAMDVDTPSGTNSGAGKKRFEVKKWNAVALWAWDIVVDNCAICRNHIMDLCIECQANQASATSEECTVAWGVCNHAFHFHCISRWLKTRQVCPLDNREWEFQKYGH
# Target sequence (Q13616 whole entry, looked up): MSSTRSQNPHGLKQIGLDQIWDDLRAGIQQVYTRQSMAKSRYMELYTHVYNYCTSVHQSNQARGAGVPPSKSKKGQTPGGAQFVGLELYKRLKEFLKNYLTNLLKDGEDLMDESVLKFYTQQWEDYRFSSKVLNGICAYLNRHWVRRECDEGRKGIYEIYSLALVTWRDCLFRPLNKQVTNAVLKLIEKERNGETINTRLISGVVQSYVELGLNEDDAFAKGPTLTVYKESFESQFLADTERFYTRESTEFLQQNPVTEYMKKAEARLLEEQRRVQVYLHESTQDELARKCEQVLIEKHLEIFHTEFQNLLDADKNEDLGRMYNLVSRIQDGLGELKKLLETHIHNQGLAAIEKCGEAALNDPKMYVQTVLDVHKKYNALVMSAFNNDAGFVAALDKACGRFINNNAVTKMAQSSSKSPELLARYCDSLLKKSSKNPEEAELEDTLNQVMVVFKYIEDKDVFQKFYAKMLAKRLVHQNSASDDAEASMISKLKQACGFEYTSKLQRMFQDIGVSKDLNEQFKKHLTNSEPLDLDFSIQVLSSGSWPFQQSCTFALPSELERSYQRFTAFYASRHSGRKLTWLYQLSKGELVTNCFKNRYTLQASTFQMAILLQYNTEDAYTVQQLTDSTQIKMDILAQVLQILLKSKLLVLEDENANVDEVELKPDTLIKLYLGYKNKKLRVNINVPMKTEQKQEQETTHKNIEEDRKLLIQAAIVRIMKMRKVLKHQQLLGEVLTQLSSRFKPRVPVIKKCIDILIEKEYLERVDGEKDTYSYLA
# The depositor's hits bear a star.
SMILES,ROC1-CUL1 inh
COc1cc(/C=C2\C(=O)NN(c3ccc(Br)cc3)C2=O)cc(OC)c1OC,-8
CCn1nc(C)c(CN(C)Cc2nc(-c3ccccc3NC(=O)c3ccsc3)oc2C)c1C,7
CCc1ccc(N2NC(=O)/C(=C/c3cccc(OC(C)=O)c3)C2=O)cc1,11
N=C1/C(=C/c2cccc(OC(=O)c3ccc(F)cc3)c2)C(=O)N=C2SC(c3cccs3)=NN12,28*
O=C(/C=C\c1ccco1)Nc1cccc(C(=O)Nc2cccc(O)c2)c1,-4
C=CCc1cc(/C=c2/sc3n(c2=O)C(c2cccc(OC)c2OCC)C(C(=O)OCC)=C(C)N=3)cc(OC)c1O (configuration not stated),-11
CN(C)NC(=O)C(Cl)(C(F)(F)F)C(F)(F)F,-8
CCc1ccc(N2C(=O)/C(=C/c3cccn3-c3ccccc3)C(=O)NC2=S)cc1,8
O=C(NCCc1cccc(F)c1)c1coc(CN2CCN(c3ncccn3)CC2)n1,-9
COc1cccc(/C=C2\N=C(SC)SC2=O)c1OCc1ccccc1,-3
COc1cc(/C=C2\C(=O)N(c3ccc(Cl)cc3)N=C2C(F)(F)F)ccc1OC(=O)c1ccco1,-3
Cn1c(=O)n(C/C=C/c2ccccc2)c(=O)c2c1nc1oc(C(C)(C)C)cn12,6
CCOc1ccc(N2C(=O)C(C=Nc3cc(N)cc(C(=O)O)c3)C(=O)NC2=S)cc1 (configuration not stated),90*
COc1cccc(-c2noc(-c3ccc(N4CCCCC4CO)nc3)n2)c1OC (configuration not stated),-6
O=C1C(CNCc2ccccc2)=Nc2ccccc21,-14
O=C1NN(c2ccc(Cl)cc2)C(=O)/C1=C/c1ccc(Br)cc1,53*
CC(C1CCN(C(=O)c2cn(C3CC3)cc(C(=O)NCC3CCCCC3)c2=O)CC1)N1CCCC1 (configuration not stated),-1
COC(=O)c1ccccc1NC(=O)NC(=O)Nc1ccccc1C(=O)OC,2
Cn1c(=O)c2c(nc(NCCN)n2Cc2ccc(Cl)cc2)n(C)c1=O,27*
CCCCNC(=O)c1nnn(-c2cccc(Cl)c2)c1C,3
COc1cc(C(=O)NCCSC)ccc1OC1CCN(C)CC1,-1
CCOC(=O)c1ccc(N=C2S/C(=C/c3cc4c(cc3C)OCO4)C(=O)N2C)cc1,-7
Cc1cccc2oc(Cc3nc4c(C)cccc4o3)nc12,-15
O=C(O)COc1ccc(Br)cc1Cl,-3
Cc1ccc2oc3ccccc3c(=O)c2c1,-4
SMILES,ROC1-CUL1 inh
O=C(NCc1cccnc1)c1ccc(N2CCC(NCc3cnn(-c4ccccc4)n3)CC2)cc1,3
CC(C)c1ccc(/C=C/c2nc(N)[nH]c(=O)c2[N+](=O)[O-])cc1,5
Cn1c(SCC(=O)c2cc(C(C)(C)C)c(O)c(C(C)(C)C)c2)nc2ccccc21,7
Cc1ccc(Cl)cc1-c1ccc(/C=C2/C(=O)NC(=S)N(c3ccc(F)cc3)C2=O)o1,46*
Cc1c(C(=O)O)cccc1-c1ccc(/C=C2\SC(=O)N(CC(=O)Nc3ccc4c(c3)OCO4)C2=O)o1,26*
O=C(O)CN1C(=O)/C(=C/c2ccc(F)c(Br)c2)SC1=S,0
COc1ccc(Cl)cc1C(=O)NC(=S)Nc1cccc(Cl)c1Cl,-8
Cc1ccc(-c2nnc(-c3ccccc3)nc2NCCCO)cc1,1
O=C1NN(c2ccc(Cl)c(Cl)c2)C(=O)/C1=C/c1cc(Br)ccc1O,73*
O=C1C(=O)N(c2nnc(SCc3ccc(F)cc3)s2)C(c2cccc(Oc3ccccc3)c2)C1C(=O)c1cc2ccccc2o1 (configuration not stated),41*
Cc1cc(C(=O)CSc2nnc3sc4ccccc4n23)c(C)n1-c1ccc(F)c(Cl)c1,10
Cc1ccc2c(c1)-c1ccccc1C2C(=O)O (configuration not stated),1
C=CCn1c(-c2ccncc2)nn(CN2CCN(c3ncccn3)CC2)c1=S,13
COc1cc(N=c2onc(C)cc2-c2ccc(C)cc2)ccc1OC(C)=O,-6
COC(=O)C(Nc1ccc([N+](=O)[O-])cc1[N+](=O)[O-])C(=O)OC,-4
CCn1c2c(c3cc(C(C)(C)C)ccc31)CCCC2=O,14
CC1=NC(=O)NC(C(F)(F)F)(C(F)(F)F)C1C#N (configuration not stated),4
CN1C(=O)C(Cc2cc(Cl)ccc2O)=NC1=S,27*
Cc1cccc(COc2ccccc2/C=C2\C(=O)NN(c3ccccc3)C2=O)c1,8
